High-throughput results as filed in PubChem.
Most compounds without a hit are left out; they make up all but 5.9% or so of the library.
DAX1 inh – DAX1 (NR0B1) inhibitors, primary screen, cell-based, HEK293, Gal4-DAX1, luciferase luminescence; Nuclear receptor subfamily 0 group B member 1 (Homo sapiens), P51843; HEK293 Gal4-DAX1 luciferase reporter; inhibition, % at 6.75 µM; 340,000 tested, 0.99% active;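 active = inhibition above the mean over all tested compounds plus 3 SD, cut at about 4.2% in these data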;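 note: 0% = DAX1-transfected cells with DMSO and 100% = empty-vector control cells with DMSO; inhibition shows as a rise in luminescence from relieved DAX1 repression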
HSF1 inh – HSF1 inhibitors in luciferase reporter cells, primary screen, cell-based, NIH3T3, luminescence | NIH3T3-HGL HSE-luciferase, MG132-induced, luminescence 8 h; stronger effect = lower value | activity change, negative = inhibition, % at 7.5 µM (by protocol) | 300,000 tested, 0.77% active;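 active = more than half of replicate wells show activity change below -50%, luminescence cut by over half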;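 note: luciferase reports HSF-1 transcriptional activity via heat shock element; 0% = median of DMSO wells and -100% = zero luminescence signal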
HSF-1 act – HSF-1 activators, primary screen, NIH3T3-HGL cells, MG132 stress, luminescence, single point | NIH3T3-HGL HSF-1 luciferase reporter, 8 h; 100% = twice DMSO control signal | activation, % at 9 µM | 300,000 tested, 1.7% active | AID 504408, 2011;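 active = mean replicate activation of at least 50% with a set share of replicates each reaching 50%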;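 note: 0% = median of the neutral control wells and 100% = twice that signal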
HSP90 refold inh – HSP90 inhibitors, primary screen, cell lysate, luminescence; Heat shock protein HSP 90 (rabbit reticulocyte lysate; luciferase refolding); Rabbit reticulocyte lysate, luciferase refolding luminescence, 3 h; inhibition, % at 5.6 µM; 290,000 tested, 0.91% active; AID 1789, 2009;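 active = inhibition above the screen-wide mean plus 3 SD, computed separately per campaign, cut at about 16% in these data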;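 note: 0% = DMSO wells and 100% = 60 µM geldanamycin wells; inhibitors lower the luminescence because luciferase stays unfolded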
AHR act – AHR activators, primary screen, cell-based, luminescence, luciferase reporter, human | Aryl hydrocarbon receptor (Homo sapiens), P35869 | AHR-responsive luciferase reporter cells | activation, % at 5 µM | 320,000 tested, 2.5% active | AID 2796, 2010; in the data active = activation above about 47%;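 note: 0% = vehicle wells and 100% = reference agonist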
Target sequence (P35869 whole entry, looked up): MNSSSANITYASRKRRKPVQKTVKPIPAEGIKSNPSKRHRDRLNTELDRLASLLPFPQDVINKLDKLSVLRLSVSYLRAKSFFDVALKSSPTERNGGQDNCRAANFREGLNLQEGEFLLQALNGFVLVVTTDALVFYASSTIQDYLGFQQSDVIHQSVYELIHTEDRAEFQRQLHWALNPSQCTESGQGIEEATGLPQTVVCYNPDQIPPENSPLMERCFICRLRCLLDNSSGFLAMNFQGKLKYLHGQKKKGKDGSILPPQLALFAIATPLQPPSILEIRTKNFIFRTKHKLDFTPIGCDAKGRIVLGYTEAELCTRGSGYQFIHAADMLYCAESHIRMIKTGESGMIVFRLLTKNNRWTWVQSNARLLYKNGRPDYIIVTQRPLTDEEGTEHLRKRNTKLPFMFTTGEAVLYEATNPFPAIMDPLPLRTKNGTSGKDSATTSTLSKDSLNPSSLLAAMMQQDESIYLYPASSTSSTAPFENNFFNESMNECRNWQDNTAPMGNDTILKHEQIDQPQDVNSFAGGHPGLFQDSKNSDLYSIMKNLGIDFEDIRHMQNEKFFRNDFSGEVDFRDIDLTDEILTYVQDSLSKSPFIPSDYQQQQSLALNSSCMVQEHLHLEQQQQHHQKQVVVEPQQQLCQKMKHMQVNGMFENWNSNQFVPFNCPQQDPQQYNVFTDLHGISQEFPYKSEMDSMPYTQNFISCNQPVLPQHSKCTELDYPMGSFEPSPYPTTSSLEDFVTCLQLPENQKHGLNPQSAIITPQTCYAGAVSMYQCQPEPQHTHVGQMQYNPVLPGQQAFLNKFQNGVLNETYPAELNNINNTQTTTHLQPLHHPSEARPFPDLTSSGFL
GAA850 FXN act – FXN promoter activators, primary screen, cell-based, luciferase luminescence, HEK293 lucGAA850; AID 540364, 2011; HEK293 lucGAA850 FXN promoter luciferase reporter, 24 h; percent of 10 µM SAHA response; 360,000 tested, 0.56% active; activation, % at 6 µM;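 active = activation above the average of all compounds screened plus 3 SD, cutoff fixed separately per campaign, cut at about 7.5% in these data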;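 note: 0% = DMSO wells and 100% = 10 µM SAHA wells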
* marks the source's active call; other numbers are inactive results; x = no result shown.

SMILES | DAX1 inh | HSF1 inh | HSF-1 act | HSP90 refold inh | AHR act | GAA850 FXN act
C/C=C1\COC(C(=O)NCc2cccc(OC)c2OC)(C(F)(F)F)C=C1C=C1CCCCC1 (stereo unspecified) | 1 | 56 | 69* | x | 0 | 0
O=C1N=c2ccccc2=C1c1[nH]c(=S)[nH]c1O | -2 | 3 | 36 | 3 | 61* | 1
CC(=O)N1CCC2(CC1)C/C(=N\NC(=S)Nc1ccc(C)cc1)c1cc(O)ccc1O2 | 0 | -1 | 6 | 3 | 6 | -3
Cc1sc2ncnc(N/N=C/c3ccc(O)cc3)c2c1C | -1 | -3 | -19 | -2 | 28 | 0
CC(C(=O)Nc1ccccn1)N1C(=O)c2ccccc2S1(=O)=O (stereo unspecified) | 1 | -6 | -19 | x | -2 | 1
N/C(=N\OC(=O)c1ccoc1)c1ccc(Br)cc1 | 2 | 30 | 69* | 5 | 6 | 3
Nc1c2c(nc3ccc(Br)cc13)N(C1CCCCC1)CC2 | x | 22 | 43 | 6 | 52* | x
O=[N+]([O-])c1cccc(C(=Nc2ccc(Cl)cc2)NO)c1 | -2 | 12 | -2 | 2 | 67* | 1
CN(C(=O)c1cccc(C(=O)N(C)c2ccccc2)c1)c1ccccc1 | 0 | -9 | -7 | -1 | 4 | -2
COc1ccc(NS(=O)(=O)c2cccc(C(=O)N3CCN(C/C=C/c4ccccc4)CC3)c2)cc1 | 0 | x | x | x | x | -4
CC(C)CN(C(=O)C(C)N1C(=O)c2ccccc2C1=O)c1c(N)n(Cc2ccccc2)c(=O)[nH]c1=O (stereo unspecified) | 1 | -3 | 9 | x | 4 | 0
O=C(NC(=O)N1CCCCCC1)c1ccccc1 | -1 | -6 | 2 | 1 | 5 | 2
Cc1ccccc1Nc1nnc(SCc2cc([N+](=O)[O-])cc3c2OCOC3)s1 | -2 | 30 | 56* | 0 | -1 | 1
S=C(NCc1ccco1)Nc1ccc(Br)cc1Cl | x | 167 | 199* | -6 | 3 | 6
N/C(=N\OS(=O)(=O)c1ccc(Br)cc1)c1ccncc1 | 0 | 0 | 8 | 1 | 0 | 1
COc1ccc(CCN2CC(C(=O)N(C)C3CCOCC3)CCC2=O)cc1 (stereo unspecified) | 0 | 0 | -18 | 4 | -2 | 1
COCC(=O)Nc1c(C(=O)Nc2ccccc2OC)oc2ccccc12 | 0 | -2 | 4 | -2 | 84* | 2
CCc1noc(C)c1C(=O)N(CC)CC(=O)NCc1ccc(F)cc1 | 1 | x | x | x | x | -2
CCN1C(=O)[C@H]2[C@H]3CN=C(SCc4ccc(OC)cc4)N3[C@@](CC)(C(=O)OC)[C@H]2C1=O | 0 | x | x | x | x | 0
COc1ccc(Nc2nc(C)nc3sc4c(c23)CCC4)cc1O | x | -2 | -9 | 1 | 13 | 0
COc1ccc(NC(=O)c2cnc(C)cn2)cc1-n1cnnn1 | -1 | -60* | -69 | 0 | 6 | 3
c1ccc2c(c1)nc(N1CCOCC1)c1c3ccccc3[nH]c21 | 0 | 5 | 9 | 5 | 95* | 0
COC(=O)N1CCCCC1c1cc(C(=O)NCc2ccccc2)no1 (stereo unspecified) | x | x | x | x | x | 0
CN(C)CCNc1oc(-c2ccccc2F)nc1C#N | 5.9* | -1 | -10 | -1 | 1 | 2
Cc1ccc(/C=N/N=C/c2ccc(C)s2)s1 | 3 | 36 | 78* | 1 | 34 | 3
SMILES | DAX1 inh | HSF1 inh | HSF-1 act | HSP90 refold inh | AHR act | GAA850 FXN act
O=C(/C=C/c1ccncc1)c1ccc(NC(=O)c2ccccc2F)cc1 | -1 | x | x | -4 | -1 | 12*
O=C(Nc1ccc(F)cc1)c1ccc2ncsc2c1 | 1 | -2 | 5 | 11 | 32 | 6
O=C(CNc1ccc2c(c1)OCO2)N/N=C\c1ccccc1Cl | 0 | -3 | -13 | -6 | 81* | 2
CCN1CC(CN(C)Cc2nc(COc3ccccc3)no2)CC1=O (stereo unspecified) | 1 | 23 | 55* | -3 | 14 | 1
CCOc1ccccc1C(=O)NC(C(=O)N(C)Cc1ccc2c(c1)OCO2)C(C)C (stereo unspecified) | -1 | x | x | x | 6 | 1
CCOC(=O)C1=NN(C(=O)COc2ccccc2)C(O)(c2ccc(Br)cc2)C1 (stereo unspecified) | 2 | 212 | 290* | -8 | 1 | -1
CCOC(=O)c1cnc2cc(-c3ccc(C)cc3)nn2c1C | 2 | x | x | x | x | 2
CCCCOc1cccc(C(=O)Nc2ccc(NC(=O)c3ccco3)cc2)c1 | -2 | 2 | -6 | 4 | -2 | 0
O=C(Sc1cccc2cccnc12)c1ccc(F)cc1 | x | x | x | 5 | x | x
CCCCn1nc(C(=O)NCC(=O)Nc2c(C)cccc2C)c2ccccc2c1=O | 0 | x | x | x | 0 | -2
CCCNC(=O)C1(C)CCCN(Cc2ccccc2-c2ccccc2)C1 (stereo unspecified) | x | x | x | x | x | 1
Cc1ccc2nc(C)/c(=N\O)c(C)nc2c1 | -1 | 0 | -2 | 12 | 14 | 3
CC(C)(CNc1ccc([N+](=O)[O-])cc1Cl)N1CCOCC1 | -1 | -1 | 15 | 1 | -4 | 2
COc1ccc2nc(SCC(=O)NCc3ccccc3)[nH]c2c1 | 4 | 7 | 37 | 1 | x | 1
CCc1ccc(NC(=O)C2C3CCC(O3)C2C(=O)O)cc1 (stereo unspecified) | 0 | -70* | -74 | -4 | 3 | 4
CC(=O)NC(Cc1cccc(F)c1)C(=O)NC1CCN(C(=O)c2cccc(C)c2)CC1 (stereo unspecified) | 5.4* | -5 | -5 | -2 | 1 | -1
Cc1ccc2nc(NNC(=O)c3ccc4c(c3)OCCO4)sc2c1 | 0 | 2 | 6 | -1 | 48* | 1
Cc1ccc(Cl)c(OCC(=O)OCC(=O)c2ccc[nH]2)c1 | 0 | x | x | x | -1 | -1
CC(C)N(C)S(=O)(=O)c1ccc(NC(=O)C2=COCCO2)cc1 | 2 | x | x | x | 1 | 4
Cc1nnsc1-c1c(C(=O)N2CCOCC2)c(C)nn1-c1ccc(Cl)cc1 | 4.8* | -3 | 7 | 0 | 4 | -1
Fc1ccccc1CN1CCC(Cc2ccccc2)CC1 | -1 | 1 | 12 | -2 | 2 | 1
CCCCN(C)C(=O)c1ccc2c(c1)N(CC)C(=O)c1ccccc1S2=O (stereo unspecified) | 4.7* | 8 | 5 | -3 | 5 | 1
